SNCA viab count: cell viability loss counter-screen | Potency, µM (highest dose often 57.1 µM), without a hit: top-dose activity change, negative = cytotoxicity, usual class: cytotoxic | actives 0.12% (n = 150,000) | HEK-293-SNCA-luc viability, GF-AFC fluorescence, 24 h;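 also: potency is read from the fitted curve at half-maximal effect; 0% = DMSO-treated cells and -100% = medium-only wells without cells; nearly all actives have a fitted effect of over 30% in size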
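Cytotoxicity counterscreen: after 24 h compound treatment of genome-edited SNCA-luciferase HEK-293 cells, live-cell protease substrate GF-AFC read by fluorescence after 30 min; activity scaled between DMSO (0%) and medium-only (-100%), curves Hill-fitted.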
IP6K1 inhibitor: IP6K1 kinase inhibition; Q92551; IP6K1 kinase, ADP-Glo luminescence, 2 h; stronger effect = lower value; activity change, % (series mostly up to about 58 µM); actives 0.81% (n = 140,000); in the data active = activity change below about -25%; also: % is scaled to controls: 0 for no effect and ±100 for the full control effect
Target sequence (Q92551 whole entry, looked up): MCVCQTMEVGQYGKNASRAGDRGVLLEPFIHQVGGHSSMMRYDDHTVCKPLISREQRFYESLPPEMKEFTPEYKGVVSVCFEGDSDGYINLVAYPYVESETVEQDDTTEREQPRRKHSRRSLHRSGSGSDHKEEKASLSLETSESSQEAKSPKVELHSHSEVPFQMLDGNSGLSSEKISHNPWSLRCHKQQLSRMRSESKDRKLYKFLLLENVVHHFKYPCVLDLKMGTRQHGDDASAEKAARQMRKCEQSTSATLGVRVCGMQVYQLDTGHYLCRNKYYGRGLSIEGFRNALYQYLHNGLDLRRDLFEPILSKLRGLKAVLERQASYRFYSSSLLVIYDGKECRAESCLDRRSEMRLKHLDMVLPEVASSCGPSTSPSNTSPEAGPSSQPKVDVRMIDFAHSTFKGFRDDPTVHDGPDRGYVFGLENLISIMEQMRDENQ
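ADP-Glo luminescence measures ADP made by human IP6K1 during a 2 h RT reaction with ATP/IP6 (mix at 1.3 mM/130 uM); top library doses 57.5 and 19.1 uM final.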
KDM5B inhibitor: KDM5B demethylase inhibition; Q9UGL1; Potency, µM (series often up to 57.7 µM), actives largely listed as inhibitors; actives 2.6% (n = 220,000); KDM5B demethylase, FDH-coupled NADH fluorescence (FDH is formaldehyde dehydrogenase); AID 1347165; also: potency is read from the fitted curve at half-maximal effect; 0% is about no effect; nearly all actives have a fitted effect of over 70% in size
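Inhibition is measured as reduced NADH fluorescence generation from FDH coupling to formaldehyde release. Truncated KDM5BΔAP at 200 nM final acts on H3K4me3 peptide (12.5 µM in substrate mix) in pH 7.5 HEPES buffer with Tween-20, 30 min, room temperature.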
SNCA expr inh: reduces expression of the alpha-synuclein gene; HEK-293 SNCA-luciferase knock-in, luminescence, 24 h; Potency, µM (series often up to 57.2 µM), for the others: top-dose activity change, negative = inhibition, actives largely listed as inhibitors; actives 0.17% (n = 140,000); AID 1671194;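 also: potency is read from the fitted curve at half-maximal effect; plate controls were DMSO cells for no effect and cell-free wells for full effect; nearly all actives have a fitted effect of over 45% in size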
* marks the source's active call; other numbers are inactive results; i = inactive; ? = inconclusive; . = no result given; [ ] = remark or other dose. Only some compounds are listed: those with a hit (about 2.8% of all), similar ones and a draw of the others. Unless noted, calls follow the shape of the dose curve; as a rule, active = well fitted curve in the direction sought with a large enough effect; inconclusive = small, poorly fitted or top-dose-only effect, or another doubt; inactive = no such curve, though single readings can be large; an effect the other way counts as inactive or inconclusive.

SMILES | SNCA viab count | IP6K1 inhibitor | KDM5B inhibitor | SNCA expr inh
Cc1cc(C=O)c(C)n1C | . | . | i | .
CC(C)CNC(=O)c1nc(-c2ccc(Cl)cc2)c2cnccn12 | 9%[87.6 µM] | 10 | ? | -8%[87.6 µM]
O=[S+]([O-])(c1ccccc1)c1nnn2c1nc(N1CCC(F)CC1)c1ccccc12 | 9% | -3 | ? | 17%
COc1ncccc1-c1cc2c(ccn2Cc2ccncc2)c(N2CCOCC2)n1 | -6%[87.6 µM] | 0 | 7.9µM* | 5%[87.6 µM]
COc1nc2ccccc2nc1CCC(=O)N[C@H]1COC[C@H]1Cc1cc(C)no1 | -4% | -2 | 28µM* | 7%
CS(=O)(=O)CC[C@H](NC(=O)C1=C[C@@H](NC(=O)CCN)[C@@H](O)[C@H](O)C1)C(N)=O | 10%[87.6 µM] | 16 | 40µM* | -8%[87.6 µM]
Cn1c2c(c3cc(F)ccc31)CN(C(=O)Nc1ccc(F)c(Cl)c1)CC2 | ? | -8 | 32µM* | ?
CN1C[C@H](C(=O)NCCOc2ccccc2)C[C@H]1c1cccc(C(F)(F)F)c1 | -2%[87.6 µM] | 11 | i | -13%[87.6 µM]
COc1ccc(CN2CCN(c3nc(C)ccc3C#N)CC2CCO)cc1C (centres undefined) | -4% | 23 | ? | -14%
CCOCC1(C)COc2ccc(C(=O)Nc3ccc(Cl)cc3)cc2N1 (centres undefined) | -15%[87.6 µM] | -12 | 28µM* | -9%[87.6 µM]
OCC1CN(c2ncccn2)CC12CCN(C1CCSCC1)CC2 (centres undefined) | 8% | 15 | 32µM* | -1%
Cc1noc2c(-c3ccc(N4CCOCC4)cc3)cc(-c3cccnc3)nc12 | 28%[87.6 µM] | 0 | ? | ?
O=C(NCC(c1cccs1)N1CCCCCC1)c1cc(=O)c2ccc(Br)cc2o1 (centres undefined) | . | . | i | .
Cc1nn2c(c1-c1ccccc1-c1ccccc1)N(Cc1cccc(O)c1)CCC2 | ? | -3 | 28µM* | ?
CC(c1cc2ccccc2o1)N(C)Cc1nc(-c2ccc(Cl)cc2)no1 (centres undefined) | . | . | i | .
CC1(c2ccccc2)N(Cc2ccccc2)C(=O)OC12CCN(c1cccnc1)CC2 (centres undefined) | -24%[87.6 µM] | -7 | ? | 4%[87.6 µM]
CN1CC2(CCCN(CC3CC3)C2)c2cc(C(=O)Nc3ccn(C)n3)ccc21 (centres undefined) | 1%[87.6 µM] | 39 | ? | -8%[87.6 µM]
COc1cccc(CC(=O)NC(C)C(=O)N2CCN(c3ccccn3)CC2)c1 (centres undefined) | 7% | 30 | 25µM* | 2%
CN(C)CCNC(=O)c1nc2nc(-c3ccccc3)c(-c3ccc(Cl)cc3)cc2n1C | ? | -4 | 28µM* | ?
CN1CC2(CCCN(CC3CC3)C2)c2cc(C(=O)NCCOc3ccccc3)ccc21 (centres undefined) | 4%[87.6 µM] | -3 | 35µM* | -29%[87.6 µM]
COCCNC(=O)c1ccc2c(c1)N(C)C(CC(=O)N1CCC(C)CC1)CO2 (centres undefined) | -11% | 0 | 20µM* | -6%
CN(Cc1ccccc1)C(=O)c1cc(-c2ccccc2C(F)(F)F)nc2c1cnn2C | . | -1 | . | .
COCCNC(=O)C[C@@H]1C[C@@H](C(C)C)[C@H](CNS(=O)(=O)c2ccc(OC)cc2)C=C1C | -8% | -1 | 22µM* | 5%
COc1ccc(-c2c(C)oc3cc(OCC(=O)Nc4cc(C)ccc4OC)ccc3c2=O)cc1 | . | . | i | .
COc1ccccc1N1CCCc2ncc(C(=O)NCCc3c[nH]c4ccccc34)cc21 | ? | 21 | 28µM* | ?
SMILES | SNCA viab count | IP6K1 inhibitor | KDM5B inhibitor | SNCA expr inh
CNC(=O)NC(=O)CN(C)Cc1cccc(Cl)c1Cl | . | . | i | .
C[C@@H]1C(=O)O[C@H]2[C@H]1CC[C@@]1(C)Cc3sc(NC(=O)c4ccc(N(C)C)cc4)nc3[C@@H](C)[C@H]21 | 0% | 22 | 28µM* | 17%
Cc1cccc(CNC(=O)c2cc3c(N4CCSCC4)nc(C)cn3n2)c1 | 0% | 6 | ? | -20%
Cc1ccc(NC(=O)c2cc3c(N(C)Cc4ccccc4)nc(C)cn3n2)c(F)c1 | 9% | 15 | 10µM* | -14%
O=C(NCc1nnc2c(-c3nc(C4CC4)no3)cccn12)c1cc(Cl)ccc1F | 4% | -1 | 28µM* | -14%
Cc1ccccc1C(=O)NC1CCN(c2cc(-c3cccs3)[nH]n2)C1 (centres undefined) | -9% | -3 | 13µM* | -15%
O=C1CN([S+](=O)([O-])c2ccccc2)CC(O)CN1Cc1ccc(Cl)cc1 (centres undefined) | . | 1 | . | .
O=C(Cc1c[nH]c2ncc(-c3ccccc3F)cc12)NCc1cccnc1 | -12%[87.6 µM] | -16 | 28µM* | ?
CCS(=O)(=O)N1CCC(Nc2cccnc2)C1 (centres undefined) | 4% | 7 | 22µM* | -1%
O=C(CCC1CCCN(S(=O)(=O)c2ccccc2)C1)N1CCN(c2ccccn2)CC1 (centres undefined) | 0% | 3 | 22µM* | -27%
COCCNc1nc2cc(C(=O)N[C@@H]3CC[C@@H](N)C3)ccc2n1C | -1% | -7 | 22µM* | 2%
Cn1ncc2c(C(=O)NCC3CC3)cc(-c3cccnc3)nc21 | -5%[87.6 µM] | 12 | 100µM* | -22%[87.6 µM]
Cc1cccc(-c2nc3ccc(C(=O)NCc4ccccc4F)cc3o2)n1 | 4%[87.6 µM] | 10 | . | 48%[87.6 µM]
Cc1cccc(CNC(=O)c2cc(NC(=O)C(C)C)cc3nc(C)ccc23)c1 | 2% | 14 | 13µM* | 3%
CCCCCNC(=O)Cc1csc2nc(C)c(-c3cc(C)n(-c4ccccc4F)n3)c(=O)n12 | -10% | 15 | ? | -5%
Cc1cc(C[C@@H]2COC[C@@H]2NC(=O)c2ccc(S(N)(=O)=O)cc2)on1 | 5% | 13 | i | 12%
O=c1cc(-c2cccnc2)oc2c(-c3ccccc3F)nccc12 | -17%[87.6 µM] | -11 | 35µM* | ?
CCOc1cccc2sc(N(CCN(C)C)C(=O)c3ccc4c(c3)OCCO4)nc12 | . | . | i | .
Cc1cccc2c1O[C@H]1[C@H](CO)CN(C(=O)CC(C)C)[C@@H]21 | . | 10 | . | .
O=C(O)c1ccc(Sc2ccccc2C(=O)O)c([N+](=O)[O-])c1 | . | . | i | .
Cn1ncc(N2CCC(CNC(=O)c3cccc4ncccc34)C2)cc1=O (centres undefined) | 0% | 2 | i | 3%
N#Cc1ccccc1-c1cc2c(ccn2Cc2ccncc2)c(N2CCOCC2)n1 | -14%[87.6 µM] | 5 | ? | -12%[87.6 µM]
Cc1ccc(NC(=O)C2CCc3nnc(-c4cccc(C(F)(F)F)c4)n32)cc1 (centres undefined) | 1% | 8 | . | ?
O=C1CN(Cc2ccc(-c3cnc4c(OCc5ccccc5)nccn34)cc2)CCN1 | -14%[87.6 µM] | -8 | 35µM* | 6%[87.6 µM]
Cc1ccc(-c2ccc3nnc(CNC(=O)c4ccccc4F)n3n2)cc1C | -5% | -7 | 28µM* | 48%
CCc1noc(-c2cccn3c(CNC(=O)c4ccc5ccccc5n4)nnc23)n1 | -29% | -5 | 20µM* | ?
COc1cccc(C(=O)NCc2nnc3cc(-c4nc(C)no4)ccn23)c1 | -7% | 26 | 28µM* | 4%
CN(C)c1nc(-c2ccccc2C(F)(F)F)nc2ccccc12 | -16% | . | . | -6%

High-throughput results: PubChem, National Center for Advancing Translational Sciences (NCATS)
